The values below come from PubChem BioAssay (Tox21).

Each structure is given as a SMILES string. Several values for one entry are separate records, joined by “and”; a condition that tells them apart may be missing. Equal values may be shown once. Records with an inconclusive call do not appear. The source holds several records for some structures; these can differ, active in one and inactive in another. Activity calls are given as the source filed them. Unless noted, the call rests on the fitted dose curve; in most records, active means well fitted curve in the direction sought with a large enough effect in the repeat runs; inconclusive means weak or mixed curves; inactive means no such curve, though single readings can be large; an effect the other way counts as inactive or inconclusive.

The target in experiment [1] is Luciferin 4-monooxygenase (Photinus pyralis) (UniProt P08659). Description: qHTS assay to identify small molecule inhibitors of firefly luciferase (AID 1224835). Further: nearly all actives have a fitted effect of over 25% in size. Further: potency means the concentration at half of the fitted maximal effect. Particulars: purified P. pyralis luciferase, luminescence inhibition; series mostly up to 115 µM. The method in brief: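 Inhibition of purified Photinus luciferase is measured by luminescence. Substrate levels (D-luciferin, ATP) sit at their KM values. Each compound is tested in a concentration series.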
(In qHTS, concentration-response curves come from the screen itself.)

Experiment [2] in a line: qHTS assay to identify small molecule agonists of the constitutive androstane receptor (CAR) signaling pathway - cell viability counter screen (AID 1224836). Further: nearly all actives have a fitted effect of over 45% in size. Further: potency means the concentration at half of the fitted maximal effect. Particulars: HepG2-CYP2B6-hCAR viability, CellTiter-Fluor, 23 h, PK11195 added to every well; series mostly up to 92.4 µM. The method in brief: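 HepG2 cells stably carrying hCAR and a CYP2B6-2.2kb reporter; 15-concentration compounds plus PK11195 (final 0.75 uM), 23 hr at 37 C/5% CO2. Viability read by CellTiter-Fluor fluorescence.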

Experiment [3] concerns the target Nuclear receptor subfamily 1 group I member 3 (Homo sapiens) (UniProt Q14994). Put plainly: qHTS assay to identify small molecule antagonists of the constitutive androstane receptor (CAR) signaling pathway (AID 1224838).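 Further: HepG2 cells stably expressing hCAR with CYP2B6 luciferase reporter stimulated by CITCO; nearly all actives have a fitted effect of over 40% in size.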 Further: potency means the concentration at half of the fitted maximal effect. Particulars: HepG2-CYP2B6-hCAR luciferase, CITCO-stimulated, 24 h; series mostly up to 92.4 µM. In short, it runs like this: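 Antagonist mode used CITCO at a final 50 nM to activate CAR in human hepatoma HepG2 cells carrying stable hCAR and a 2.2 kb CYP2B6 promoter-luciferase construct. Compounds were tested at 15 concentrations over 24 h, with luminescence as the end point.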

For experiment [4] the target is unchanged. Put plainly: qHTS assay to identify small molecule agonists of the constitutive androstane receptor (CAR) signaling pathway (AID 1224839). Further: nearly all actives have a fitted effect of over 15% in size. Further: potency means the concentration at half of the fitted maximal effect. Particulars: HepG2 hCAR CYP2B6-luciferase, agonist mode, 24 h; series mostly up to 92.4 µM. In short, it runs like this: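 HepG2 cells stably co-transfected with hCAR and a CYP2B6-2.2kb luciferase reporter; compounds at 15 concentrations with 0.75 uM PK11195 present. After 24 hr at 37 C, luciferase read by ONE-Glo luminescence.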

Experiment [5] is described as follows: qHTS assay to identify small molecule antagonists of the estrogen related receptor signaling pathway with the pleiotropic PPARgamma coactivator (PGC) from Tox21 10K library - cell viability counter screen (AID 1224840; active means well fitted cell-killing curve with a large enough effect in the repeat runs, not every such curve was filed as active; further: nearly all actives have a fitted effect of over 40% in size; further: potency means the concentration at half of the fitted maximal effect). Particulars: PGC/ERR reporter cells viability, CellTiter-Fluor, 17.5 h; series mostly up to 92.4 µM. The method in brief: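 Multiplexed viability counter screen in the PGC/ERR cell line: cells treated with DMSO-dissolved compounds for 17.5 hours at 37 C, then viability measured as CellTiter-Fluor fluorescence.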

Experiment [6] has as its target Thyrotropin receptor (Homo sapiens) (UniProt P16473). Put plainly: qHTS assay to identify small molecule agonists of the thyroid stimulating hormone receptor (TSHR) signaling pathway (AID 1224843; calls by dose curve; further: nearly all actives have a fitted effect of over 45% in size; further: potency means the concentration at half of the fitted maximal effect). Particulars: TSHR-HEK293 cells, cAMP HTRF, agonist mode, 30 min; series mostly up to 92.4 µM. The method in brief: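 A cell-based cAMP HTRF format was run in TSHR-transfected HEK293 cells, 800 per well. Treatment: 30 min, room temperature. Detection: 1 h with labelled cAMP and anti-cAMP cryptate. Concentration-response over 15 points, three replicates.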

A short description of experiment [7]: qHTS assay to identify small molecule agonists of the hypoxia (HIF-1) signaling pathway - cell viability counter screen (AID 1224844; calls by dose curve; further: nearly all actives have a fitted effect of over 50% in size; further: potency means the concentration at half of the fitted maximal effect). The note with it: HRE-bla ME-180 viability, CellTiter-Glo luminescence, 17 h; series mostly up to 76.8 µM. The method in brief:
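Cytotoxicity was measured in parallel with the HRE-driven beta-lactamase readout: after 17 hrs of compound exposure at 37C, HRE-bla ME-180 cells received CellTiter-Glo and luminescence was recorded 30 min later.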

A short description of experiment [8]: qHTS assay to identify small molecule antagonists of the estrogen related receptor signaling pathway with the pleiotropic PPARgamma coactivator (PGC) from Tox21 10K library (AID 1224841; call rule not given here; further: actives are mostly falling curves and most rising ones were filed inactive; nearly all actives have a fitted effect of over 50% in size). The note with it: PGC/ERR reporter cell line, ONE-Glo luciferase, 18 h; series mostly up to 92.4 µM. In short, it runs like this: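 Steps: plate 2,000 PGC/ERR cells per well; incubate 6 h at 37 C with 5% CO2; transfer compounds from DMSO stocks by pin tool; incubate 18 h at 37 C; add One-Glo; measure luminescence 30 min later.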

The nature of experiment [9]: qHTS assay to identify small molecule agonists of the estrogen related receptor signaling pathway with the pleiotropic PPARgamma coactivator (PGC) from Tox21 10K library (AID 1224842). Further: nearly all actives have a fitted effect of over 15% in size. Further: potency means the concentration at half of the fitted maximal effect. Particulars: PGC/ERR reporter cell line, luciferase ONE-Glo, 18 h; series mostly up to 92.4 µM. In short, it runs like this: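 Luminescence from One-Glo (30 min, room temperature) measured after PGC/ERR cells had 18 h at 37 C with pinned compound (23 nL in DMSO). Cells had been seeded at 2,000 per well and pre-incubated 6 h.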

The nature of experiment [10]: qHTS assay to identify small molecule antagonists of the constitutive androstane receptor (CAR) signaling pathway - cell viability counter screen (AID 1224837). Further: nearly all actives have a fitted effect of over 45% in size. Further: potency means the concentration at half of the fitted maximal effect. The note with it: HepG2-CYP2B6-hCAR viability, CellTiter-Fluor, 23 h, co-treated with 50 nM CITCO; series mostly up to 92.4 µM. The method in brief: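 Viability was measured with CellTiter-Fluor in a HepG2 line carrying stably transfected hCAR and a CYP2B6-2.2kb construct. Cells were exposed for 23 hr at 37 C to 15 compound concentrations with 50 nM CITCO as agonist.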
On the % scale 0 is the no-effect control and ±100 the full control effect.

Sequence of Nuclear receptor subfamily 1 group I member 3 (Homo sapiens) (Q14994 whole entry, looked up): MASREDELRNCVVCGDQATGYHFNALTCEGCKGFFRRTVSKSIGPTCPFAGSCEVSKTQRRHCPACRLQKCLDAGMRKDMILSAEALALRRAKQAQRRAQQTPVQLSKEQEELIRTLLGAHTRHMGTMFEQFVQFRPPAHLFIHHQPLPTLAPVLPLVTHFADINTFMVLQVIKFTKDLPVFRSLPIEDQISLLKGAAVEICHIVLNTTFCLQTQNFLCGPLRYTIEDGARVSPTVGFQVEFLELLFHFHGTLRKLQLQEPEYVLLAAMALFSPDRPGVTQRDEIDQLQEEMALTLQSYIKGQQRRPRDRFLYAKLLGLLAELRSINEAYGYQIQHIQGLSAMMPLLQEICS
Sequence of Thyrotropin receptor (Homo sapiens) (P16473 whole entry, looked up): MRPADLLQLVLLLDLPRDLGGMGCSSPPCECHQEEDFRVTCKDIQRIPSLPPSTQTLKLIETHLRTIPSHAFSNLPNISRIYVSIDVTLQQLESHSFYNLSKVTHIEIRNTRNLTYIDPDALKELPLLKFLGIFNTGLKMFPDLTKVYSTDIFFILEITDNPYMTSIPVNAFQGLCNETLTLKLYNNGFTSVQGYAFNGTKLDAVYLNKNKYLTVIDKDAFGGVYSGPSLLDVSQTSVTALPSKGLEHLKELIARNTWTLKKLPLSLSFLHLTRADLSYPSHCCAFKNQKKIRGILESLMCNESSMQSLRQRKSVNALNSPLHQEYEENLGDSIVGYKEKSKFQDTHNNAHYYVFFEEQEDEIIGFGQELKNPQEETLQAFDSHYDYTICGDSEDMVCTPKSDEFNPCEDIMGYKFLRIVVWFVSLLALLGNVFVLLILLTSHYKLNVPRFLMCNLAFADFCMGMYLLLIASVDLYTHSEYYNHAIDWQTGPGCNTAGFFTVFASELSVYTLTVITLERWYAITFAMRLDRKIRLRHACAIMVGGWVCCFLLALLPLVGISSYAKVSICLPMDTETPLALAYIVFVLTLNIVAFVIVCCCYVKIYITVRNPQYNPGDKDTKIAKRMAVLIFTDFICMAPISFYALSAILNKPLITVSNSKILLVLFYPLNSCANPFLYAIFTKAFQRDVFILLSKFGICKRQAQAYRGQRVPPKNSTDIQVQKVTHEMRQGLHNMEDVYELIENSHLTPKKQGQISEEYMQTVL
Sequence of Luciferin 4-monooxygenase (Photinus pyralis) (P08659 whole entry, looked up): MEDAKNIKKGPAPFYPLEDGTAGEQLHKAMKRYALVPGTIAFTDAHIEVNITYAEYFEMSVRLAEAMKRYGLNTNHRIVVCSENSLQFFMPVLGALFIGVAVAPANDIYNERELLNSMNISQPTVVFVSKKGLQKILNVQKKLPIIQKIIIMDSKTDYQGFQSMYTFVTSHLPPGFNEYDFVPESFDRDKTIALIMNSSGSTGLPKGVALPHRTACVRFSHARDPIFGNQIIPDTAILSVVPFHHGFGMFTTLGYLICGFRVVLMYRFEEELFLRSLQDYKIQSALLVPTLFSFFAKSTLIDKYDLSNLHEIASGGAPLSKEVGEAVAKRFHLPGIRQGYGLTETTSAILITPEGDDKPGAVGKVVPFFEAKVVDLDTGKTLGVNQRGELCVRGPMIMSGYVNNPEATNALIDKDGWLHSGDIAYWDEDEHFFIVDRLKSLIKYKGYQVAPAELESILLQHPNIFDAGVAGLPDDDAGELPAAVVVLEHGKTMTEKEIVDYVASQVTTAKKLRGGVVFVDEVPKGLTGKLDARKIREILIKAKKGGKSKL

For `Clc1ccc(C(c2ccccc2Cl)C(Cl)Cl)cc1` (stereo unspecified), the Potency result in experiment [1], in experiment [2], in experiment [3] and in [5] was “inactive” in each case. For the same compound, the Potency in experiment [4] was 13.7 µM (active) and 11.9 µM (active); in experiment [6], 12.2 µM (active) and 5.31 µM (active); in experiment [7], 54.9 µM (active).

On to `O=c1cccc[nH]1`, for which the Potency result in experiment [1], in [2], in experiment [3], in [4], in experiment [5] and in [8] was “inactive” in each case. In addition, in [9], the Potency entry is “inactive”.

On to `O=C(O)CCCCCCC(=O)O`, for which the Potency entry in experiment [1], in experiment [2], in [10], in [5] and in [7] was “inactive” in each case.

As for `CCc1cccc(CC)c1NC(=O)C(=O)O`, the Potency entry in [1], in [2], in experiment [3], in experiment [4], in experiment [5] and in experiment [9] was “inactive” in each case. For the same compound, the Potency entry in [6] and in experiment [7] was “inactive” each time.

For `CCCC(=O)OCC(COC(=O)CCC)OC(=O)CCC`, the Potency result in [1], in [2], in experiment [3], in experiment [4], in experiment [5] and in experiment [8] was “inactive” in each case. Also, the Potency result in experiment [7] was “inactive”.

On to `c1ccc(Sc2ccccc2)cc1`, for which the Potency entry in experiment [1], in experiment [2], in [10], in experiment [5] and in experiment [7] was “inactive” each time.

`Oc1ccc(-c2ccccc2)c(Cl)c1`: the Potency in [1] was 39.9 µM (active). Moreover, the Potency entry in experiment [2], in experiment [3], in [5] and in [6] was “inactive” each time.

As for `Cc1cccc(C)n1`, the Potency result in experiment [1], in [2], in experiment [3], in experiment [4], in experiment [5] and in experiment [6] was “inactive” each time. In addition, the Potency entry in [7] was “inactive”.

On to `C=CC(=C)CCC=C(C)C`, for which the Potency entry in experiment [1], in experiment [2], in experiment [4], in experiment [5] and in experiment [7] was “inactive” in each case. The Potency in experiment [3] is 61.1 µM (active).

On to `CC(=O)Nc1ccc(O)cc1`, for which the Potency result in experiment [1], in experiment [2], in [10], in experiment [5] and in experiment [7] was “inactive” each time.

As to `CC(C)(C)c1cc(CCC(=O)NCCCCCCNC(=O)CCc2cc(C(C)(C)C)c(O)c(C(C)(C)C)c2)cc(C(C)(C)C)c1O`, the Potency result in [1], in [2], in experiment [4], in experiment [5] and in [7] was “inactive” throughout. In [3], the Potency was 1.93 µM (active).

As to `S=C(SSSSSSC(=S)N1CCCCC1)N1CCCCC1`, the Potency in experiment [1] is 6.22 µM (active); in experiment [2], 8.48 µM (active); in [10], 7.56 µM (active); in experiment [7], 3.41 µM (active).

In the case of `Brc1ccccn1`, the Potency result in experiment [1], in experiment [2], in experiment [3] and in experiment [5] was “inactive” throughout.

As for `CC(C)c1ccc(O)c(C(C)C)c1`, the Potency entry in [1], in experiment [2], in experiment [3], in experiment [4], in [5] and in experiment [6] was “inactive” in each case.

For `CCCCCCCCCCCCCC[n+]1ccccc1`, the Potency result in experiment [1], in [4] and in experiment [9] was “inactive” throughout. For the same compound, the Potency was 7.7 µM (active) in [2], 48.6 µM (active) in experiment [3], 54.5 µM (active) in experiment [5] and 49 µM (active) in experiment [7].

Consider `CC1(C)COCN1`, for which the Potency result in experiment [1], in [2], in [3], in experiment [4], in experiment [5] and in experiment [9] was “inactive” in each case. Further, the Potency entry in experiment [6] and in [7] was “inactive” each time.

As to `Cc1nc(Nc2ncc(C(=O)Nc3c(C)cccc3Cl)s2)cc(N2CCN(CCO)CC2)n1`, the Potency result in experiment [1], in experiment [4], in experiment [6] and in experiment [7] was “inactive” throughout. Besides, the Potency is 7.5 µM (active) in experiment [2] and 9.44 µM (active) in experiment [3].

As for `C=C[C@](C)(O)CC[C@@H]1[C@@]2(C)CCCC(C)(C)[C@@H]2CC[C@@]1(C)O`, the Potency entry in experiment [1] and in [3] was “inactive” throughout. The Potency is 61.1 µM (active) in experiment [2], 61.1 µM (active) in experiment [5], 19.3 µM (active) in [6] and 49 µM (active) in [7].

With `O=C=NCc1cccc(CN=C=O)c1`, the activity change, negative = inhibition in experiment [1] is 3.61% [at 23.6 µM] (inactive). Further, the viability change, negative = cytotoxic in experiment [2] was -4.88% [at 19 µM] (inactive); in experiment [5], -5.21% [at 19 µM] (inactive). Besides, the activity, negative = inhibition in experiment [3] was -4.42% [at 19 µM] (inactive). In addition, the activation in experiment [4] is -1.77% [at 19 µM] (inactive). Further, in [7], the activity change, negative = cytotoxicity was 6.46% [at 15.8 µM] (inactive).

On to `N[C@@H](CSSC[C@H](N)C(=O)O)C(=O)O`, for which, in [1], the activity change, negative = inhibition is -0.457% [at 0.435 µM] (inactive). Moreover, the viability change, negative = cytotoxic in [2] was 5.67% [at 0.349 µM] (inactive); in [5], 6.11% [at 0.349 µM] (inactive). Besides, the activity, negative = inhibition in experiment [3] is -10.8% [at 0.349 µM] (inactive); in experiment [8] it was 16.2% [at 0.349 µM] (inactive). Besides, the activation in experiment [9] was 4.81% [at 0.349 µM] (inactive); in experiment [6], 2.51% [at 0.349 µM] (inactive). In experiment [7], the activity change, negative = cytotoxicity was 25.3% [at 0.29 µM] (inactive).

Consider `CCCCCCCC(=O)OCC`, for which the Potency result in experiment [1], in experiment [2], in experiment [5], in experiment [8], in [9] and in [6] was “inactive” each time. In experiment [7], the Potency result was “inactive”.

With `C=CC(C)(CCC=C(C)C)OC(=O)/C=C/c1ccccc1` (stereo unspecified), the Potency entry in experiment [1], in experiment [2], in [3], in experiment [5], in experiment [6] and in experiment [7] was “inactive” each time.

As for `CCOC(=O)N1CCC(=C2c3ccc(Cl)cc3CCc3cccnc32)CC1`, the Potency result in experiment [1], in [2] and in experiment [3] was “inactive” each time. The Potency was 30.6 µM (active) in experiment [5]; 54.9 µM (active) and inactive in [7].

For the compound `CCOC(=O)C1=C(C)NC(C)=C(C(=O)OCC)C1c1ccccc1/C=C/C(=O)OC(C)(C)C`, the Potency result in [1], in [2], in experiment [3], in experiment [9] and in [6] was “inactive” each time.

Regarding `CC(C)(c1cc(Br)c(O)c(Br)c1)c1cc(Br)c(O)c(Br)c1`, the Potency in experiment [1] is 79.4 µM (active) and inactive; in experiment [7] it was 54.8 µM (active) and 48.9 µM (active). In addition, the Potency result in experiment [2], in [3], in experiment [4], in experiment [5], in [9] and in experiment [6] was “inactive” in each case.

On to `Cc1ccc(CCn2c3c(c4cc(Cl)ccc42)CN(C)CC3)cn1`, for which the Potency entry in experiment [1], in [2], in experiment [3], in experiment [4] and in experiment [8] was “inactive” each time. The Potency in [9] is 9.44 µM (active).

As for `CC1=C(/C=C/C(C)=C/C=C/C(C)=C\C=O)C(C)(C)CCC1`, the Potency entry in [1], in [2], in experiment [3] and in experiment [7] was “inactive” each time. Also, the Potency is 23 µM (active) in experiment [4] and 10.3 µM (active) in experiment [6].

`Oc1c(Br)cc(Br)c2cccnc12`: the Potency result in [1], in experiment [2], in [10], in [8] and in [6] was “inactive” each time.
